The results in this text go back to PubChem BioAssay (NCI).

About 79,000 compounds went through this panel and 15% of them were active in at least one assay; those are over-represented in the sample as a whole. Active and inactive are the calls of the source. No stated cut-off is given here; in the data, active means growth inhibition above about 70%; inactive means the rest.

One experiment is described as follows: NCI Yeast Anticancer Drug Screen. Data for the mgt1 strain (AID 153). As to conditions: S. cerevisiae mgt1 mutant growth inhibition; at 11.0 µM; hits give high values. Summed up:
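After exposure of the mgt1 yeast mutant to compound, growth was measured and reported as inhibition compared with vehicle controls.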
On to `CN(C)CC(CN(C)C)C(=O)/C=C/c1ccc(Cl)cc1Cl`, for which the growth inhibition was 3% (inactive).
Regarding `c1ccc2c(c1)ccn2CCc1c[nH]c2ccccc12`, the growth inhibition was -4% (inactive).
On the same count and under the same terms, as for `Cc1ccccc1NC(=O)c1c(C)oc2c1C(=O)c1ccccc1C2=O`, the figure is -21% (inactive); as for `CC(C)OC(=O)NNc1c(Cl)cc(Cl)cc1Cl`, 2% (inactive); as for `COc1ccc2nc3cccc([N+](=O)[O-])c3c(NCCNCCO)c2c1`, 23% (inactive).
On the same count and under the same terms, as for `COc1ccc2c(c1)CCCC(Br)C2=O` (configuration not stated), the figure is 36% (inactive); as for `CCC(OC(C)=O)C1CC(C(C)C)CCC1C` (configuration not stated), 0% (inactive).
`O=S(=O)(c1cccc(C(F)(F)F)c1)N1c2ccccc2-n2cccc2C1c1cccnc1` (configuration not stated): the growth inhibition is 78% (active).
On to `c1ccc(-c2cc(C3CO3)c3ccccc3n2)cc1` (configuration not stated), for which the growth inhibition is 1% (inactive).
On to `COc1ccc(/C=C2\SC(=S)N(/C=C3\C(=O)N(c4ccccc4)N=C3C)C2=O)cc1OC`, for which the growth inhibition is 27% (inactive).
For the compound `CC1=CC(=C(c2ccc(N)c(C)c2)c2ccc(N)c(C)c2)C=CC1=N`, the growth inhibition was 12% (inactive).
In the case of `CC1C(c2ccccc2)SC(=N)N1C` (configuration not stated), the growth inhibition is 0% (inactive).
The same measure, in the same setting: the value for `CC(/C=C/c1ccc([N+](=O)[O-])o1)=N/N1CC(CN2CCOCC2)OC1=O` (configuration not stated) was 12% (inactive); that for `C=CC(C)(C)N1C(=O)C(C(C)=O)=C(O)C1Cc1c[nH]c2ccccc12` (configuration not stated) was -1% (inactive).
With `O=C1c2cccc3cccc(c23)C(=O)N1CCNCCN1C(=O)c2cccc3cccc(c23)C1=O`, the growth inhibition is -1% (inactive).
With `Cc1ccc([N+](=O)[O-])c2c(NCCC[N+](C)(C)[O-])c3ccccc3nc12`, the growth inhibition was -6% (inactive).
With `COC(=O)C(Cc1c[nH]c2ccccc12)N1CN(C)c2ccccc2C1=O` (configuration not stated), the growth inhibition was -1% (inactive).
`O=C(/N=N/C(=O)Oc1ccccc1)Oc1ccccc1`: the growth inhibition is -63% (inactive).
As for `COc1cc([C@@H]2c3cc4c(cc3[C@@H](NC(=O)NO)[C@H]3COC(=O)[C@H]23)OCO4)cc(OC)c1O`, the growth inhibition is -2% (inactive).
As to `CC1(C)CC(=O)C(/C=N/c2nc(-c3ccc(Br)cc3)cs2)=C(O)C1`, the growth inhibition was 37% (inactive).
On to `CCOC(=O)/C(=C/c1cccc(Cl)c1)N(CC)CC`, for which the growth inhibition is 27% (inactive).
`CC(C)OC(=O)NNc1cccc(Cl)c1`: the growth inhibition was 87% (active).
The same measure, in the same setting: the value for `CCC(=O)C1=C(O)c2cc(OC)ccc2CC1C(=O)OC` (configuration not stated) was 4% (inactive); that for `O=S(=O)(NC1CCCC(c2ccccc2)C1)c1ccccc1` (configuration not stated) was -1% (inactive).
As for `COc1ccc2nc3cccc([N+](=O)[O-])c3c(NCCCCCC(=O)O)c2c1`, the growth inhibition is 91% (active).
The same measure, in the same setting: the value for `CCO/C=C1\SC(=S)N(c2ccc(OCC)cc2)C1=O` was -20% (inactive).
Regarding `COc1cc(OC)c(CSCC(NC(=O)OCC2c3ccccc3-c3ccccc32)C(=O)O)c(OC)c1` (configuration not stated), the growth inhibition is 52% (inactive).
In the case of `COC(=O)c1ccccc1N=NNc1cccc(SC)c1`, the growth inhibition is -3% (inactive).
Turning to `CC1=NN(C(=O)c2ccccc2O)C(=O)/C1=C/c1ccco1`, the growth inhibition was 65% (inactive).
Turning to `COc1ccccc1NC(=O)c1ccc(Cl)cc1`, the growth inhibition was 0% (inactive).
The same measure, in the same setting: the value for `CC(C)=CCC/C(C)=C/CN1C(=O)C=CC1=O` was 100% (active); that for `O=C1CSC(c2ccccc2)N1c1ccc(-c2ccc(-n3c(-c4ccccc4)nc4ccccc4c3=O)cc2)cc1` (configuration not stated) was 0% (inactive).
In the case of `N#CC1OB(O)c2ccccc21` (configuration not stated), the growth inhibition was -2% (inactive).
`O=C(NCCNCCNC(=O)c1cc(-c2ccccc2)nc2ccccc12)c1cc(-c2ccccc2)nc2ccccc12`: the growth inhibition was -2% (inactive).
Still for that read-out and setting: the value for `Brc1ccc(B2Nc3ccccc3N2)cc1` was 10% (inactive); that for `CCOP(=O)(OCC)/C(C#N)=C/c1cccc(Oc2ccccc2)c1` was 28% (inactive).

Staying with this experiment, now noted: S. cerevisiae mgt1 mutant growth inhibition; at 33.0 µM; hits give high values.
On to `CN(C)CC(CN(C)C)C(=O)/C=C/c1ccc(Cl)cc1Cl`, for which the growth inhibition was 99% (active).
Same read-out and setting: as for `c1ccc2c(c1)ccn2CCc1c[nH]c2ccccc12`, the figure is 33% (inactive); as for `Cc1ccccc1NC(=O)c1c(C)oc2c1C(=O)c1ccccc1C2=O`, 57% (inactive).
The same measure, in the same setting: the value for `CC(C)OC(=O)NNc1c(Cl)cc(Cl)cc1Cl` was 8% (inactive); that for `COc1ccc2nc3cccc([N+](=O)[O-])c3c(NCCNCCO)c2c1` was 69% (inactive).
Regarding `COc1ccc2c(c1)CCCC(Br)C2=O` (configuration not stated), the growth inhibition was 78% (active).
Take `CCC(OC(C)=O)C1CC(C(C)C)CCC1C` (configuration not stated): the growth inhibition is 5% (inactive).
On the same count and under the same terms, the value for `O=S(=O)(c1cccc(C(F)(F)F)c1)N1c2ccccc2-n2cccc2C1c1cccnc1` (configuration not stated) was 94% (active); that for `c1ccc(-c2cc(C3CO3)c3ccccc3n2)cc1` (configuration not stated) was 69% (inactive); that for `COc1ccc(/C=C2\SC(=S)N(/C=C3\C(=O)N(c4ccccc4)N=C3C)C2=O)cc1OC` was 79% (active).
For `CC1=CC(=C(c2ccc(N)c(C)c2)c2ccc(N)c(C)c2)C=CC1=N`, the growth inhibition is 39% (inactive).
Turning to `CC1C(c2ccccc2)SC(=N)N1C` (configuration not stated), the growth inhibition was -1% (inactive).
Regarding `CC(/C=C/c1ccc([N+](=O)[O-])o1)=N/N1CC(CN2CCOCC2)OC1=O` (configuration not stated), the growth inhibition is 30% (inactive).
`C=CC(C)(C)N1C(=O)C(C(C)=O)=C(O)C1Cc1c[nH]c2ccccc12` (configuration not stated): the growth inhibition is 16% (inactive).
Still for that read-out and setting: as for `O=C1c2cccc3cccc(c23)C(=O)N1CCNCCN1C(=O)c2cccc3cccc(c23)C1=O`, the figure is 1% (inactive); as for `Cc1ccc([N+](=O)[O-])c2c(NCCC[N+](C)(C)[O-])c3ccccc3nc12`, 5% (inactive); as for `COC(=O)C(Cc1c[nH]c2ccccc12)N1CN(C)c2ccccc2C1=O` (configuration not stated), 5% (inactive).
Consider `O=C(/N=N/C(=O)Oc1ccccc1)Oc1ccccc1`, for which the growth inhibition was -29% (inactive).
Regarding `COc1cc([C@@H]2c3cc4c(cc3[C@@H](NC(=O)NO)[C@H]3COC(=O)[C@H]23)OCO4)cc(OC)c1O`, the growth inhibition is 14% (inactive).
`CC1(C)CC(=O)C(/C=N/c2nc(-c3ccc(Br)cc3)cs2)=C(O)C1`: the growth inhibition was 96% (active).
Consider `CCOC(=O)/C(=C/c1cccc(Cl)c1)N(CC)CC`, for which the growth inhibition is 51% (inactive).
Regarding `CC(C)OC(=O)NNc1cccc(Cl)c1`, the growth inhibition was 98% (active).
On the same count and under the same terms, the value for `CCC(=O)C1=C(O)c2cc(OC)ccc2CC1C(=O)OC` (configuration not stated) was 10% (inactive); that for `O=S(=O)(NC1CCCC(c2ccccc2)C1)c1ccccc1` (configuration not stated) was -2% (inactive); that for `COc1ccc2nc3cccc([N+](=O)[O-])c3c(NCCCCCC(=O)O)c2c1` was 97% (active).
As to `CCO/C=C1\SC(=S)N(c2ccc(OCC)cc2)C1=O`, the growth inhibition was 0% (inactive).
The same measure, in the same setting: the value for `COc1cc(OC)c(CSCC(NC(=O)OCC2c3ccccc3-c3ccccc32)C(=O)O)c(OC)c1` (configuration not stated) was 97% (active); that for `COC(=O)c1ccccc1N=NNc1cccc(SC)c1` was 92% (active).
With `CC1=NN(C(=O)c2ccccc2O)C(=O)/C1=C/c1ccco1`, the growth inhibition was 88% (active).
As for `COc1ccccc1NC(=O)c1ccc(Cl)cc1`, the growth inhibition is -2% (inactive).
Same read-out and setting: as for `CC(C)=CCC/C(C)=C/CN1C(=O)C=CC1=O`, the figure is 100% (active).
On to `O=C1CSC(c2ccccc2)N1c1ccc(-c2ccc(-n3c(-c4ccccc4)nc4ccccc4c3=O)cc2)cc1` (configuration not stated), for which the growth inhibition is 22% (inactive).
`N#CC1OB(O)c2ccccc21` (configuration not stated): the growth inhibition was 0% (inactive).
With `O=C(NCCNCCNC(=O)c1cc(-c2ccccc2)nc2ccccc12)c1cc(-c2ccccc2)nc2ccccc12`, the growth inhibition was 0% (inactive).
For the compound `Brc1ccc(B2Nc3ccccc3N2)cc1`, the growth inhibition was 25% (inactive).
Turning to `CCOP(=O)(OCC)/C(C#N)=C/c1cccc(Oc2ccccc2)c1`, the growth inhibition is 95% (active).
